Laboratory results published in PubChem BioAssay (NCI).
About 83,000 compounds went through this panel and 20% of them were active in at least one assay; those are over-represented in the sample as a whole.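 The test compound was applied at a single concentration to cells in 96-well plates for 48 hours, and percent growth was recorded.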 Unmarked numbers belong to inactive results. Active and inactive are the calls of the source. The calls were made as follows: active = growth percent below 10; inactive = the rest.

Experiments:
Assay in all cases: NCI-60 one-dose screen, 48 h (100 = growth as untreated, 0 = no growth, -100 = all killed)
Conditions in all cases: 10 µM
[1] = test system: HCT-15 colon
[2] = test system: HT29 colon
[3] = test system: SNB-75 CNS
[4] = test system: SNB-19 CNS
[5] = test system: U251 CNS
[6] = test system: PC-3 prostate
[7] = test system: SK-MEL-5 melanoma
[8] = test system: UACC-62 melanoma
[9] = test system: LOX IMVI melanoma
[10] = test system: SK-MEL-28 melanoma

Structure (SMILES) | growth [1] | growth [2] | growth [3] | growth [4] | growth [5] | growth [6] | growth [7] | growth [8] | growth [9] | growth [10]
COc1cc(C(c2c[nH]c3ccccc23)N2CCCC2)ccc1OCc1ccccc1 (centres undefined) | 77.1% | 78.5% | 41.3% | 87.5% | 86% | 55.1% | 75.6% | 60.9% | 68.9% | –
COc1cc(CSc2nc3ccc(Cl)cc3c(=O)n2-c2ccccc2)cc(OC)c1OC | 52.5% | 67% | 75.8% | 80.6% | 88.6% | 73.2% | 81.3% | 64.1% | 79.3% | 103%
COc1ccc2nc(C)cc(Nc3ccc(Cl)cc3)c2c1 | 99.1% | 116% | 102% | 104% | 97.1% | 100% | 93.7% | 99% | 105% | –
COc1cc(-c2n/c(=C\c3c(O)[nH]c4ccccc34)cc3c2=Nc2ccccc2-3)cc(OC)c1OC | 14.3% | 4.2% (active) | 5.55% (active) | 37.7% | 12.5% | 30.2% | 2.12% (active) | 40% | 25.8% | –
Cc1c(C(=O)N[C@H](CO)Cc2ccccc2)[nH]c2ccc(Cl)cc2c1=O | 100% | 90.1% | 99.9% | 106% | 92.7% | 97.6% | 99% | 92.9% | 97.9% | –
CS(=O)(=O)Nc1ccc(OCc2nnc(-c3ccc(Cl)cc3)o2)c(F)c1 | 88% | 105% | 82.7% | 93.5% | 99% | 91% | 92.3% | 83.7% | 82.9% | –
COc1cc(Cl)cc(-c2nn(-c3cccc(NC(=O)Nc4cccc(C(F)(F)F)c4)c3)cc2-c2ccncc2)c1 | 7.83% (active) | 5.75% (active) | 12.5% | 16.1% | 4.59% (active) | -9.92% (active) | 5.3% (active) | -11.5% (active) | 4.64% (active) | –
CC(C)(C)c1ccc(OCCCCCCN2CCNCC2)cc1 | 6.25% (active) | 25% | 53.7% | 66.2% | 30.7% | 39.6% | 50.4% | -32.2% (active) | -16.7% (active) | 59.1%
COc1ccc2c(c1)/C(=C/c1cc(OC)c(OC)c(OC)c1)C(=O)N2C | 12.6% | 11.8% | -14.6% (active) | 4.75% (active) | 5.64% (active) | 38.3% | -12.7% (active) | 18.9% | 10.8% | 28.8%
CCCn1c(=O)c2c(nc(-c3cccc(OCCCCl)c3)n2C)n(CCC)c1=O | 69.1% | 74.2% | -12.7% (active) | 32.9% | 17% | 62.3% | 64.9% | 78.9% | 48.5% | 81.7%
C=CCN1C(=O)/C(=C\c2ccc3c(c2)CCC3)SC1=S | 98.8% | 97.4% | 99.9% | 94.2% | 100% | 107% | 99.6% | 99.2% | 98.5% | 113%
Cc1nc2sccn2c1-c1csc(Nc2cccc(Cl)c2C)n1 | 46.4% | 31% | 77.5% | 77.1% | 60.8% | 53.1% | 16.5% | 53.3% | 61.4% | 59.7%
COc1ccc(-c2cc(/C=C3\C(=O)Nc4cc(Cl)ccc43)[nH]n2)cc1 | 28.6% | 1.13% (active) | -27.5% (active) | 49% | 40.1% | 14% | 25.1% | 32.4% | 38.2% | 50.5%
Oc1[nH]c2ccccc2c1/C=c1/cc2c(c(-c3ccc(C(F)(F)F)cc3)n1)=Nc1ccccc1-2 | 49.4% | 20.2% | 63.4% | 82.7% | 60.1% | 34.9% | 57.2% | 77% | 60.5% | 52.8%
COc1ccccc1S(=O)(=O)Nc1ccc2c(c1)CN(C)C(=O)N2 | 40.8% | 22.8% | 17.5% | 54.1% | 50% | 35.3% | 40.5% | 29.3% | 29.1% | 48.9%
O=C(NCCc1nccs1)c1cnc2c(S)cccc2c1 | 17.6% | 20.4% | 44.1% | 28.5% | 12.8% | 34.2% | -22.1% (active) | -6.53% (active) | 2.38% (active) | 30.5%
CCOc1nc(-c2ccccc2)cc2c(O)c(C(=O)NC(C)C)[nH]c(=O)c12 | 99.7% | 125% | 103% | 96.9% | 99.8% | 46.4% | 99.5% | 105% | 97.6% | 89.7%
N#C/C(=C\N1C(=O)/C(=C/c2cccc([N+](=O)[O-])c2)SC1=S)c1nc2ccccc2s1 | 95% | 90.6% | 82.5% | 88.8% | 69% | 83.5% | 64.6% | 63.3% | 79.8% | 92.4%
COc1ccc(-c2ccccc2)cc1C(=O)c1ccc(-c2ccccc2)cc1 | 63.1% | 41.8% | 87.5% | 81.3% | 77% | 71.6% | 73.1% | 62.2% | 77% | 76.5%
CC(CNC(Cc1ccccc1)c1ccccc1)NC(Cc1ccccc1)c1ccccc1 (centres undefined) | 30.6% | 4% (active) | 68.9% | 61.7% | 34.3% | 40.7% | 14.2% | 61.4% | -5.75% (active) | 64.2%
Cc1ccc2c3c(cccc13)-c1ccccc1C2=O | 85% | 83.3% | 89.6% | 96.5% | 87.8% | 91.3% | 91.3% | 90.6% | 97.8% | 121%
CCOC(=O)Nc1ccc2c(c1)C(=O)N(CCOC)c1ccccc1O2 | 26.1% | 8.18% (active) | 31.9% | 54.5% | 39.3% | 38.4% | 12.3% | 30.6% | 38.7% | 62.9%
CCN1CCN(c2ccc(Nc3ncnc4c3nnn4CCc3cc(OC)cc(OC)c3)cc2)CC1 | 63.6% | 57.9% | 79.8% | 94% | 77.4% | 82.2% | 73.5% | 93.9% | 88.1% | 101%
c1ccc(CC(NCCNC(Cc2ccccc2)c2ccccc2)c2ccccc2)cc1 (centres undefined) | 15.5% | -27.7% (active) | 63.3% | 44.4% | 13% | 24.2% | -52.3% (active) | 16% | -87.9% (active) | 50.2%
Nc1nc2c(ncn2C2OC3COP(=O)(O)OC4C(COP(=O)(O)OC2C3O)OC(n2cnc3c(N)ncnc32)C4O)c(=O)[nH]1 (centres undefined) | 106% | 97.4% | 104% | 93.5% | 110% | 108% | 106% | 103% | 90.2% | 113%
CCCCCc1cc[n+](CC(=O)c2ccc(Cl)cc2)cc1 | 98.5% | 64.7% | 84.4% | 96.7% | 97.8% | 85.7% | 94.9% | 82.8% | 87.4% | 101%
C=CCNC(=S)NN | 90.7% | 55.5% | 95.3% | 94.4% | 77.4% | 58.4% | 99.5% | 99.6% | 97.3% | 104%
Cc1nc2cc(-n3c(-c4ccc(F)cc4)nc4ccccc4c3=O)ccc2n1Cc1ccccc1 | 3.41% (active) | -23.8% (active) | 6.2% (active) | 37.9% | 9.65% (active) | 9.75% (active) | -77% (active) | 0.751% (active) | 6.97% (active) | -60.3% (active)
